Reference: the supplement of paper PMC12494721
Where a name gives a salt, the structure may show the parent alone.

Columns and labels:
Conditions in all cases: incubation time: 27 h, anaerobic, 37 °C;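 for the amine columns active = adjusted P below 0.05 in both replicates with a change the same way and a mean fold change under 0.8 or over 1.25; inactive = the rest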
[1] = test system: Clostridium sporogenes DSM 1664; experiment: growth (OD595) fold change vs plate DMSO controls (fold change (ratio)); higher = more growth
Procedure, shortened: (§1)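 Shaken 96-well cultures in mGAM, grown anaerobically for 27 h at 37 °C, were read at 595 nm. OD came from blank-subtracted readings, corrected for background with 20 µM compound solutions in water and scaled by a calibration factor of 5. Growth is the fold change versus the plate's median DMSO control. Values average 2 biological replicates, and any fold change above 1.5 is NA.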

[2] = test system: Escherichia coli IAI1; experiment: as above
Procedure, shortened: as §1

[3] = test system: Klebsiella aerogenes DSM 30053; experiment: as above
Procedure, shortened: as §1

[4] = test system: Ruminococcus gnavus DSM 108212; experiment: as above
Procedure, shortened: as §1

[5] = test system: Klebsiella aerogenes DSM 30053; experiment: fold change of Histamine concentration vs plate DMSO controls (fold change (ratio)); higher = more amine produced, active = hit call of the paper (significant change in both replicates, either direction)
Procedure, shortened: (§2)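 Using LC–triple-quadrupole MS with dynamic MRM, amines were quantified against external calibration curves and corrected for drift within each batch. Samples were whole anaerobic mGAM cultures of four gut strains, grown 27 h at 37 °C from OD 0.1 before 1:1 dilution, extracted with cold acetonitrile/methanol containing 0.1% formic acid and centrifuged. Compounds were present at 20 µM final (sweeteners at 50 µM final). The numbers are fold changes versus plate DMSO controls, each the mean of 2 biological replicates.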

[6] = test system: Clostridium sporogenes DSM 1664; experiment: fold change of Tryptamine concentration vs plate DMSO controls (fold change (ratio)); higher = more amine produced, active = hit call of the paper (significant change in both replicates, either direction)
Procedure, shortened: as §2

[7] = test system: Ruminococcus gnavus DSM 108212; experiment: as above
Procedure, shortened: as §2

[8] = test system: Escherichia coli IAI1; experiment: fold change of Putrescine concentration vs plate DMSO controls (fold change (ratio)); higher = more amine produced, active = hit call of the paper (significant change in both replicates, either direction)
Procedure, shortened: as §2

[9] = test system: Klebsiella aerogenes DSM 30053; experiment: as above
Procedure, shortened: as §2

[10] = test system: Escherichia coli IAI1; experiment: fold change of Cadaverine concentration vs plate DMSO controls (fold change (ratio)); higher = more amine produced, active = hit call of the paper (significant change in both replicates, either direction)
Procedure, shortened: as §2

[11] = test system: Klebsiella aerogenes DSM 30053; experiment: as above
Procedure, shortened: as §2

[12] = test system: Ruminococcus gnavus DSM 108212; experiment: fold change of 2-Phenylethylamine concentration vs plate DMSO controls (fold change (ratio)); higher = more amine produced, active = hit call of the paper (significant change in both replicates, either direction)
Procedure, shortened: as §2

Structure (SMILES)	growth [1]	growth [2]	growth [3]	growth [4]	fold change of Histamine concentration [5]	fold change of Tryptamine concentration [6]	fold change of Tryptamine concentration [7]	fold change of Putrescine concentration [8]	fold change of Putrescine concentration [9]	fold change of Cadaverine concentration [10]	fold change of Cadaverine concentration [11]	fold change of 2-Phenylethylamine concentration [12]
CN1CCN(CC(=O)N2c3ccccc3C(=O)Nc3cccnc32)CC1 [Pirenzepine dihydrochloride] (20 µM)	1.06	1.02	0.992	1.03	1.1 (inactive)	1.02 (inactive)	0.993 (inactive)	1.01 (inactive)	1.08 (inactive)	0.99 (inactive)	1.04 (inactive)	0.916 (inactive)
CC[C@H](c1ccc(O)cc1)[C@@H](CC)c1ccc(O)cc1 [Hexestrol] (20 µM)	0.933	1.03	0.999	0.869	1.06 (inactive)	0.609 (active)	0.789 (active)	1.05 (inactive)	1.01 (inactive)	1.06 (inactive)	0.989 (inactive)	0.749 (inactive)
CCN(CC)C(C)CN1c2ccccc2Sc2ccccc21 (stereo not drawn) [Ethopropazine hydrochloride] (20 µM)	1.04	0.975	0.954	0.823	1.01 (inactive)	1.03 (inactive)	0.928 (inactive)	1.05 (inactive)	1 (inactive)	1.04 (inactive)	0.992 (inactive)	0.984 (inactive)
COC(=O)Nc1nc2cc(Sc3ccccc3)ccc2[nH]1 [Fenbendazole] (20 µM)	1	1.08	0.98	1.09	1.07 (inactive)	0.986 (inactive)	1 (inactive)	1.05 (inactive)	1.03 (inactive)	0.967 (inactive)	0.991 (inactive)	1.02 (inactive)
